Holding throughout (test): DAPPL (digital affinity profiling via proximity ligation, sequencing); 10 mM Tris-HCl pH 7.5, 50 mM NaCl, 1 mM DTT, 4% glycerol, room temperature, 30 min; GST-TFs on glutathione beads, 16-mer random dsDNA library, 0.1% formaldehyde crosslink after washing; high values mean tight binding
The target of one test is T1, FEV (Homo sapiens, UniProt Q99581 1-238).
T1 sequence: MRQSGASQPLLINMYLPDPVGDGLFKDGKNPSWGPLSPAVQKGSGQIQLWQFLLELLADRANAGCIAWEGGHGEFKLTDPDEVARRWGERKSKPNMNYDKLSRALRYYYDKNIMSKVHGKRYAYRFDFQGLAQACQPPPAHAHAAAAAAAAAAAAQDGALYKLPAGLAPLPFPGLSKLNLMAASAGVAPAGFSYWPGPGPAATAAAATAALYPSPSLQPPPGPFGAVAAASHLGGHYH
The following applies: protein: recombinant; tags: N-terminal GST; dsDNA, one strand shown. A digest of the protocol: (§1)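 A tag-only sample was pooled with DNA-barcoded human transcription factors that had been expressed in yeast as GST fusions and captured on glutathione beads. The pools were incubated for 30 min at room temperature with 200 nmole of a random double-stranded 16-mer DNA library in Tris/NaCl/DTT/glycerol buffer, then washed, crosslinked with 0.1% formaldehyde, proximity-ligated (BsaI/T4 ligase, 1 h, 37 °C), PCR-amplified and sequenced on an Illumina NextSeq500. Binding signal is each hexamer's read frequency for a factor divided by its frequency for the tag-only sample.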

The target in a further test is ETV5 (Homo sapiens, UniProt P41161 1-510). The following applies: protein: recombinant; tags: N-terminal GST; dsDNA, one strand shown. Summed up: as §1
A further test concerns the target HSF1 (Homo sapiens, UniProt Q00613 1-529). The following applies: protein: recombinant; tags: N-terminal GST; chain copies: 3; dsDNA, one strand shown. Summed up: as §1
Another test addresses T2, SPIC (Homo sapiens, UniProt Q8N5J4 1-248).
T2 sequence: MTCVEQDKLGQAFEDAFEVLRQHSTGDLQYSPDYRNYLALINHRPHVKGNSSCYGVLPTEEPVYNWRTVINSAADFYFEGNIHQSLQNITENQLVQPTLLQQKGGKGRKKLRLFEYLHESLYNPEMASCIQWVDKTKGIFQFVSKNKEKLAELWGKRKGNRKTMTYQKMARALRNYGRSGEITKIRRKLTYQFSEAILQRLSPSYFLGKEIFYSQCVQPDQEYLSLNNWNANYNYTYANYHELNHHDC
The following applies: protein: recombinant; tags: N-terminal GST; dsDNA, one strand shown. Summed up: as §1

The next test has as its target ELF4 (Homo sapiens, UniProt Q99607 1-663). The following applies: protein: recombinant; tags: N-terminal GST; dsDNA, one strand shown. A digest of the protocol: as §1
The target in the next test is T3, ELK4 (Homo sapiens, UniProt P28324-2 1-405).
T3 sequence: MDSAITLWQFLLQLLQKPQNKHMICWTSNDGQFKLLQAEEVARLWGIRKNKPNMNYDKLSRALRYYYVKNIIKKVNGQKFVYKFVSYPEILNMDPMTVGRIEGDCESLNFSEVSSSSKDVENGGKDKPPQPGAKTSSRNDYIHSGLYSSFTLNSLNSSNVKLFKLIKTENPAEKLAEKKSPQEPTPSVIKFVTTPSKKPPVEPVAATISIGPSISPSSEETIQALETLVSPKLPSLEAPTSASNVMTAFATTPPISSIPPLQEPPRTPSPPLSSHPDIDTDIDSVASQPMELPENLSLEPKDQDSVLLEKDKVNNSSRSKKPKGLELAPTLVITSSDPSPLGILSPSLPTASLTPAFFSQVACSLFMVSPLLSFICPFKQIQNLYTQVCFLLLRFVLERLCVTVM
The following applies: protein: recombinant; tags: N-terminal GST; dsDNA, one strand shown. A digest of the protocol: as §1

In the next test the target is T4, ETV2 (Homo sapiens, UniProt O00321 1-342).
T4 sequence: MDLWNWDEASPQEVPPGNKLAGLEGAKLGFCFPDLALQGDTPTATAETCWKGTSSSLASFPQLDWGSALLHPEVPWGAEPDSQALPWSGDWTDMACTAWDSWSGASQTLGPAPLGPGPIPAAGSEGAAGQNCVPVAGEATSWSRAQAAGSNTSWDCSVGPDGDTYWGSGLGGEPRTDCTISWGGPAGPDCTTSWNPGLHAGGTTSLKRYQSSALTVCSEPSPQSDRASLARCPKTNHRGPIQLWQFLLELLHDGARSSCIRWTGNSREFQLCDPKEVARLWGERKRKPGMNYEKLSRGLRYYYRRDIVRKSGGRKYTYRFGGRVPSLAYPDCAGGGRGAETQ
The following applies: protein: recombinant; tags: N-terminal GST; dsDNA, one strand shown. Summed up:
as §1

The target in another test is T5, ELF3 (Homo sapiens, UniProt P78545 1-371).
T5 sequence: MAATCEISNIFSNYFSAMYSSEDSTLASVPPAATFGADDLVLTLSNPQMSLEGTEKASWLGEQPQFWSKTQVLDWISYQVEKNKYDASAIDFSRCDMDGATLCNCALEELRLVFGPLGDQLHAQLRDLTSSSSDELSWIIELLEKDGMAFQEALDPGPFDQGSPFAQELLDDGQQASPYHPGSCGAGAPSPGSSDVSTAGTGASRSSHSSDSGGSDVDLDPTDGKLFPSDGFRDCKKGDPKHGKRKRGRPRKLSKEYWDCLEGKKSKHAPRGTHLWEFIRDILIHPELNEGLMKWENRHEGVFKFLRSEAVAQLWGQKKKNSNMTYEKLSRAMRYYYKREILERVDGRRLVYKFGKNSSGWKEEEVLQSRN
The following applies: protein: recombinant; tags: N-terminal GST; dsDNA, one strand shown. A digest of the protocol: as §1

A further test has as its target CRX (Homo sapiens, UniProt O43186 1-299). The following applies: protein: recombinant; tags: N-terminal GST; dsDNA, one strand shown. Summed up:
as §1

For another test, the target named is ETV1 (Homo sapiens, UniProt P50549 1-477). The following applies: protein: recombinant; tags: N-terminal GST; dsDNA, one strand shown. Summed up:
as §1

Another test deals with T6, ERF (Homo sapiens, UniProt P50548 1-548).
T6 sequence: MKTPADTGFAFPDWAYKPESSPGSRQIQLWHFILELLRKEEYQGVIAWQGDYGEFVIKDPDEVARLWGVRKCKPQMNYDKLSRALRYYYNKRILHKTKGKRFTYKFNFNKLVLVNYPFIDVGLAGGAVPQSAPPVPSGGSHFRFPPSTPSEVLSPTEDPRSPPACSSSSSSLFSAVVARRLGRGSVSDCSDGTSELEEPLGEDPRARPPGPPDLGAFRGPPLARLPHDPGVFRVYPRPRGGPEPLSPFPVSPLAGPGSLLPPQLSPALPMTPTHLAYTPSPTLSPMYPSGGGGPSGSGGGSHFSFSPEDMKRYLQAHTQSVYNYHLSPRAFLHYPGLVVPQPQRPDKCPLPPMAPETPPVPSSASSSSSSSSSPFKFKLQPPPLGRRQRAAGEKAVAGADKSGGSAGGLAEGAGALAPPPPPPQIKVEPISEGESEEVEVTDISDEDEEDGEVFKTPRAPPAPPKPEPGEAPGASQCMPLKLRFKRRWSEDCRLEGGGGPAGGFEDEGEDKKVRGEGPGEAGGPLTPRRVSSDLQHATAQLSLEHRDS
The following applies: protein: recombinant; tags: N-terminal GST; dsDNA, one strand shown. A digest of the protocol:
as §1

A further test addresses T7, ETV3L (Homo sapiens, UniProt Q6ZN32 1-361).
T7 sequence: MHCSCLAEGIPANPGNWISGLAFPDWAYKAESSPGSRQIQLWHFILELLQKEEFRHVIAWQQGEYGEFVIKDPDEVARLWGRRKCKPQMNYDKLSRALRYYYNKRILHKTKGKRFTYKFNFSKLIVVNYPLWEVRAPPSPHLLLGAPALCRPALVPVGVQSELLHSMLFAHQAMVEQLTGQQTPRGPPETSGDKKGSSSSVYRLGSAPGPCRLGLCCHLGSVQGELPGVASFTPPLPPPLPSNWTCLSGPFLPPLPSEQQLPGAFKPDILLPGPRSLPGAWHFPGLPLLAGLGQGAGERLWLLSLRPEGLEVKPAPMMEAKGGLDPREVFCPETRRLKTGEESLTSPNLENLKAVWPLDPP
The following applies: protein: recombinant; tags: N-terminal GST; dsDNA, one strand shown. Summed up: as §1

The target of another test is T8, ETS2 (Homo sapiens, UniProt P15036 1-469).
T8 sequence: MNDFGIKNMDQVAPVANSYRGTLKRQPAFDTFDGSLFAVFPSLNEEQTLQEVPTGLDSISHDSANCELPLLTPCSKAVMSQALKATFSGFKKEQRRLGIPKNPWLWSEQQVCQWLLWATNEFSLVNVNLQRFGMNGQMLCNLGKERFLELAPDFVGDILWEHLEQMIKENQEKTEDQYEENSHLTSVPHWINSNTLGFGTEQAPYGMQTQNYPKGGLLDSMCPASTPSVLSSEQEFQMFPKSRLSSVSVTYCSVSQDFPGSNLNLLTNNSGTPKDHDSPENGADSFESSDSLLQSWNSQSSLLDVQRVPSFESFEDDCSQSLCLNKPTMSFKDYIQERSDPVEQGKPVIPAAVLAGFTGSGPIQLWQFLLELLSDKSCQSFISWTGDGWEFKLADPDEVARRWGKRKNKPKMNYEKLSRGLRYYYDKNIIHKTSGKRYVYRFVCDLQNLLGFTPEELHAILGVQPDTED
Particulars: protein: recombinant; tags: N-terminal GST; dsDNA, one strand shown. A digest of the protocol:
as §1

The target in a further test is T9, SPDEF (Homo sapiens, UniProt O95238 1-335).
T9 sequence: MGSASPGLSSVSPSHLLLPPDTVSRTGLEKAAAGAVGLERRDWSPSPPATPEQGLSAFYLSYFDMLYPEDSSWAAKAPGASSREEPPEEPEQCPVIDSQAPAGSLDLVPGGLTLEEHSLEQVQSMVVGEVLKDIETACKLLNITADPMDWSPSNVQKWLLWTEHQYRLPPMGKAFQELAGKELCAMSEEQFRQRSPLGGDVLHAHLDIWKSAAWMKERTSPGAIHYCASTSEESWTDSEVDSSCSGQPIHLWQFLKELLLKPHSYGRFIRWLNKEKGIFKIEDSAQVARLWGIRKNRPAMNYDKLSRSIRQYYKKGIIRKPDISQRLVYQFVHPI
Particulars: protein: recombinant; tags: N-terminal GST; dsDNA, one strand shown. A digest of the protocol:
as §1

For the next test, the target named is T10, ETV7 (Homo sapiens, UniProt Q9Y603 1-341).
T10 sequence: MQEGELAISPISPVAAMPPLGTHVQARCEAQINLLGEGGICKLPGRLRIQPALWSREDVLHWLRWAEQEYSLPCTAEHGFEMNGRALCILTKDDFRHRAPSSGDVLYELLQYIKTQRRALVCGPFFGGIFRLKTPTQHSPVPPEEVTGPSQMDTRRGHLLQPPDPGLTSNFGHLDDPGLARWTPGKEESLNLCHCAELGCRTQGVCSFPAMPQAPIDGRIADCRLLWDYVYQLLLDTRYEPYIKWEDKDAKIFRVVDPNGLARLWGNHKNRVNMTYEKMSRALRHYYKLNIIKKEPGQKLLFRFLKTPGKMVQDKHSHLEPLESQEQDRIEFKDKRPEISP
Particulars: protein: recombinant; tags: N-terminal GST; dsDNA, one strand shown. Summed up: as §1

Another test concerns the target T11, ELF5 (Homo sapiens, UniProt Q9UKW6-2 1-255).
T11 sequence: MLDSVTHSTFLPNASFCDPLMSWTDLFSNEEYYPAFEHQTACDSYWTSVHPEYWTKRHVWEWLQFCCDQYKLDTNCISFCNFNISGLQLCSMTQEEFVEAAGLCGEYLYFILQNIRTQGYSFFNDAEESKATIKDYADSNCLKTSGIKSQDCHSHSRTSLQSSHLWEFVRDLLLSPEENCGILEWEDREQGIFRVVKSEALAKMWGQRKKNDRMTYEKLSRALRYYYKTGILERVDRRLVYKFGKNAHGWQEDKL
Particulars: protein: recombinant; tags: N-terminal GST; dsDNA, one strand shown. Summed up:
as §1

In a further test the target is T12, ETV3 (Homo sapiens, UniProt P41162-2 1-143).
T12 sequence: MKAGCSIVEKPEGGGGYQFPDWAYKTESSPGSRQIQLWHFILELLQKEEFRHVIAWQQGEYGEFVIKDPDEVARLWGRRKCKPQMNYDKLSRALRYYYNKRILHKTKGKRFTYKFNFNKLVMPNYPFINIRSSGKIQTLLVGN
The following applies: protein: recombinant; tags: N-terminal GST; dsDNA, one strand shown. A digest of the protocol: as §1

In another test the target is ETV6 (Homo sapiens, UniProt P41212 1-452). Particulars: protein: recombinant; tags: N-terminal GST; dsDNA, one strand shown. A digest of the protocol: as §1
ETV6, sequence (P41212 whole entry): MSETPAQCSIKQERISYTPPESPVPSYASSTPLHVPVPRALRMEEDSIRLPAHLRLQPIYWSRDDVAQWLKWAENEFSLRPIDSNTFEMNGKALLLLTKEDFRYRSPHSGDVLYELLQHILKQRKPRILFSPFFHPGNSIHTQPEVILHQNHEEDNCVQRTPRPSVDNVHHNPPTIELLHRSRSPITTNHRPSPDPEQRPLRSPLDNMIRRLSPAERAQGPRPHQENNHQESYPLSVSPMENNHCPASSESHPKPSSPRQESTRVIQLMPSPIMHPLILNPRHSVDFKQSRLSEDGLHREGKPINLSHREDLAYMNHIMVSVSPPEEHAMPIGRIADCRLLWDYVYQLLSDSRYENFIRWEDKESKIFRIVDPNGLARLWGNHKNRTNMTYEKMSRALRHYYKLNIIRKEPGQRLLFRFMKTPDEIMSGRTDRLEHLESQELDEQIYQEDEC

ELF4, sequence (Q99607 whole entry): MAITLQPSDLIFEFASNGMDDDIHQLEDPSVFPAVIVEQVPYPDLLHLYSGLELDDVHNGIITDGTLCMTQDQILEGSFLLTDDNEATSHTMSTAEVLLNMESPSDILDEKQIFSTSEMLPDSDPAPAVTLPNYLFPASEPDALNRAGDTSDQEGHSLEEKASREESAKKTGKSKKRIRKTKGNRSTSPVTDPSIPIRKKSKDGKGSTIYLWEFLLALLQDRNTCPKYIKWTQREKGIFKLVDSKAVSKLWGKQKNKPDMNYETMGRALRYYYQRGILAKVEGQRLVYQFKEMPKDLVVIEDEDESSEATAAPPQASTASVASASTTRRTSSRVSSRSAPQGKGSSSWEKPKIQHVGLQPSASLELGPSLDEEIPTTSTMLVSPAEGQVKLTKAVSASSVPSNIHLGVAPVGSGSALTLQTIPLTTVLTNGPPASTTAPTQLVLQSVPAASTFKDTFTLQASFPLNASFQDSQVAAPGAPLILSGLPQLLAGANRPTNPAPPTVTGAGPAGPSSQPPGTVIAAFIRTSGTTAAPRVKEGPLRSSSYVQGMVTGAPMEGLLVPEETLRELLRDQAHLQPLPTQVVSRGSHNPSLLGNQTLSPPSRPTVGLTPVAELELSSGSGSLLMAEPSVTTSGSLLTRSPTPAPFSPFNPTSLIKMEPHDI
CRX, sequence (O43186 whole entry): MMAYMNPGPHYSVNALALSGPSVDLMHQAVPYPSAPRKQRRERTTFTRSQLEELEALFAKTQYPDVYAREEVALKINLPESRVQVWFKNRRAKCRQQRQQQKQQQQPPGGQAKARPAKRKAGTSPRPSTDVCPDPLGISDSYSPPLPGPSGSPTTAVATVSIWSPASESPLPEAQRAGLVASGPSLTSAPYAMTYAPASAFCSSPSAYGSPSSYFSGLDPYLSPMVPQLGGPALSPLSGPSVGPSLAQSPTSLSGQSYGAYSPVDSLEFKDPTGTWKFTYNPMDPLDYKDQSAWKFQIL
ETV1, sequence (P50549 whole entry): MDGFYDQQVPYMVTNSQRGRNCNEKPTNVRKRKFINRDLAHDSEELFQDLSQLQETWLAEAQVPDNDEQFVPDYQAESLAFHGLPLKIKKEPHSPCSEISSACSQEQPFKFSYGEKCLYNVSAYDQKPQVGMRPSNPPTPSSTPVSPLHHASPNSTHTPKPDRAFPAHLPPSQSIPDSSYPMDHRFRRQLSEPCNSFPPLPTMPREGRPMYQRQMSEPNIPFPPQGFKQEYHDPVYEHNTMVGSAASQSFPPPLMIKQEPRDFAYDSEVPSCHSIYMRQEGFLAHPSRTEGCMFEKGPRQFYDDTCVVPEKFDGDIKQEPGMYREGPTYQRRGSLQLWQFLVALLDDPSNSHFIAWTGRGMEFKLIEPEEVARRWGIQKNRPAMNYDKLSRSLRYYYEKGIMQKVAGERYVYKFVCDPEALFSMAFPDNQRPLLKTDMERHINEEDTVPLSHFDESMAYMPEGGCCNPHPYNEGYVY
HSF1, sequence (Q00613 whole entry): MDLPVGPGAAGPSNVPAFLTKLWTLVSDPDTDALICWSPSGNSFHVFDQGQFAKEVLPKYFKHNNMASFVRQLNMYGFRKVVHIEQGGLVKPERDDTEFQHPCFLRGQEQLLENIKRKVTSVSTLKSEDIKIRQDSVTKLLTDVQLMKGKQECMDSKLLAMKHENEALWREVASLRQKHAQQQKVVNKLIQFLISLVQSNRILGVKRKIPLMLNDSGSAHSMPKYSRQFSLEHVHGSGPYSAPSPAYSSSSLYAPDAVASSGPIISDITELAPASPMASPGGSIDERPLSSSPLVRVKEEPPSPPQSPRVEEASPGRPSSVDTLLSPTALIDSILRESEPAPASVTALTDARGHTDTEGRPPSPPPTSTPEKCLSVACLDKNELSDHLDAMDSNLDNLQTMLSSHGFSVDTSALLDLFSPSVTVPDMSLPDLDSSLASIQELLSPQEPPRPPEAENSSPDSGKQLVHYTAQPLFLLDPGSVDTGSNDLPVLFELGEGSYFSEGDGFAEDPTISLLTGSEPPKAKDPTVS
ETV5, sequence (P41161 whole entry): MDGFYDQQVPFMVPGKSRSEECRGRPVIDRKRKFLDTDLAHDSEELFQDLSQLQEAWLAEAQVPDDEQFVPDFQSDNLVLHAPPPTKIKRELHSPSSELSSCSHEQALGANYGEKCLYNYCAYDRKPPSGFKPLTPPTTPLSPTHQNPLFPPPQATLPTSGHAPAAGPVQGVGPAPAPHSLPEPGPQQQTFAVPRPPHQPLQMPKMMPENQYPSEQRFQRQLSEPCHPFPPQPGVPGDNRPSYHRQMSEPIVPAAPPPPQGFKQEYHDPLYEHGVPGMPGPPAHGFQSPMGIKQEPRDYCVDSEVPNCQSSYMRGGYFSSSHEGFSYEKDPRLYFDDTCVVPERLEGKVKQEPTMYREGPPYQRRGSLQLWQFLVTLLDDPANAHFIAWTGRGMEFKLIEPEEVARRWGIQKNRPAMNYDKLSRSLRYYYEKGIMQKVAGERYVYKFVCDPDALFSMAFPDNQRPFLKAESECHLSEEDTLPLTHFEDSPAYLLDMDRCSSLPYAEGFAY

As to TCCAAT, the binding signal is 1.21 fold enrichment (6-mer frequency, TF over GST control) with FEV; 1.17 fold enrichment (6-mer frequency, TF over GST control) with ETV5; 1.23 fold enrichment (6-mer frequency, TF over GST control) with HSF1; 1.17 fold enrichment (6-mer frequency, TF over GST control) with SPIC; 1.21 fold enrichment (6-mer frequency, TF over GST control) with ELF4; 1.12 fold enrichment (6-mer frequency, TF over GST control) with ELK4. The binding signal was 1.24 fold enrichment (6-mer frequency, TF over GST control) with ETV2; 1.11 fold enrichment (6-mer frequency, TF over GST control) with ELF3; 1.27 fold enrichment (6-mer frequency, TF over GST control) with CRX; 1.17 fold enrichment (6-mer frequency, TF over GST control) with ETV1; 1.13 fold enrichment (6-mer frequency, TF over GST control) with ERF; 1.22 fold enrichment (6-mer frequency, TF over GST control) with ETV3L. Also, the binding signal was 1.2 fold enrichment (6-mer frequency, TF over GST control) with ETS2; 1.2 fold enrichment (6-mer frequency, TF over GST control) in the test with SPDEF; 1.33 fold enrichment (6-mer frequency, TF over GST control) with ETV7; 1.15 fold enrichment (6-mer frequency, TF over GST control) with ELF5; 1.2 fold enrichment (6-mer frequency, TF over GST control) with ETV3; 1.22 fold enrichment (6-mer frequency, TF over GST control) in the test with ETV6.
